# The panel holds about 79,000 compounds, 15% with a hit somewhere; the sample as a whole holds those more often. Unmarked numbers belong to inactive results. Active and inactive are the calls of the source. Rule as the data show it: active = growth inhibition above about 70%; inactive = the rest.
# What was measured:
# [1] = NCI Yeast Anticancer Drug Screen. Data for the rad50 strain (AID 155);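 also: 0% = growth of vehicle-only cultures of the same strain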; conditions: S. cerevisiae rad50 strain growth inhibition; at 50.0 µM; hits give high values
# Procedure, shortened: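 DNA repair mutant yeast, compound exposure, growth read-out; inhibition is taken relative to vehicle.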
# [2] = NCI Yeast Anticancer Drug Screen. Data for the mec2-1 strain (AID 157); conditions: S. cerevisiae mec2-1 strain, at 50.0 µM, hits give high values
# Procedure, shortened: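 Cells of the genetically defined mec2-1 yeast strain are incubated with test compound. Inhibition of growth is calculated against vehicle-treated controls.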
# [3] = NCI Yeast Anticancer Drug Screen. Data for the sgs1 mgt1 strain (AID 161);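 also: 0% = growth of cultures given vehicle only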; conditions: S. cerevisiae sgs1 mgt1 strain, at 50.0 µM, hits give high values
# Procedure, shortened: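 Inhibition of yeast growth, normalised to vehicle-treated controls, is reported for a strain bearing genetic alterations in DNA damage repair.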
# [4] = NCI Yeast Anticancer Drug Screen. Data for the cln2 rad14 strain (AID 165);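 also: 0% = growth equal to vehicle treated cultures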; conditions: S. cerevisiae cln2 rad14 strain, at 50.0 µM, hits give high values
# Procedure, shortened: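 The screen exposed genetically defined yeast (cln2 rad14) to test compounds and scored growth inhibition relative to vehicle-treated controls.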
# [5] = NCI Yeast Anticancer Drug Screen. Data for the bub3 strain (AID 167); conditions: S. cerevisiae bub3 mutant strain, at 50.0 µM, hits give high values
# Procedure, shortened: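 In this screen, a yeast mutant lacking normal mitotic checkpoint function is challenged with compound. Relative growth versus vehicle gives the inhibition value.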
# [6] = NCI Yeast Anticancer Drug Screen. Data for the mlh1 rad18 strain (AID 175); conditions: S. cerevisiae mlh1 rad18 strain growth inhibition; at 50.0 µM; hits give high values
# Procedure, shortened: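 Compound-treated yeast growth, normalised to vehicle controls. Strain bears defined DNA repair mutations.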
Compound,growth inhibition [1],growth inhibition [2],growth inhibition [3],growth inhibition [4],growth inhibition [5],growth inhibition [6]
N=C1N=Nc2nc(C(C(=O)c3cccs3)c3nc4n(c3O)C(=N)N=N4)c(O)n21 (stereo unspecified),-5.1%,17.1%,-1.25%,-15.3%,1.7%,-12.3%
CCCc1c(O)ccc(C)c1C,14.6%,2.5%,1.1%,-36.2%,-7.35%,32.4%
CCCCCCCSSCCCCCCC,-9.85%,-26.1%,-3.55%,11.9%,-16%,-0.4%
CC1(C)CC(O)CC(C)(C)N1.CC1(C)CC(O)CC(C)(C)N1.CC1(C)CC(O)CC(C)(C)N1.CC1(C)CC(O)CC(C)(C)N1.Cl.[Ti],-2.95%,-4.45%,12.9%,17.8%,26.1%,10.5%
C=CCOc1ccc(C2CCCCC2)cc1,42%,16.9%,20.5%,11.6%,-2.75%,18.3%
C=C1CC(C)(COc2cc(=O)oc3ccccc23)OC1=O (stereo unspecified),51%,30.3%,53.2%,38.5%,25.6%,40.5%
CC(C)(C#N)OC(=O)Nc1c(Cl)cccc1Cl,2.4%,-23.2%,5.15%,3.6%,11.2%,6.5%
O=c1c2c(-c3ccccc3)c3ccccc3nc2cnn1-c1ccccc1,-18.4%,-11%,-18.4%,-18.4%,-24.9%,-14.2%
C=C/C=C1\CCOC1=O,1.15%,-5.9%,2.85%,-3.05%,3.1%,-10.6%
CC(C)(C)C(=O)CC(=O)C(F)(F)C(F)(F)C(F)(F)F.CC(C)(C)C(=O)CC(=O)C(F)(F)C(F)(F)C(F)(F)F.CC(C)(C)C(=O)CC(=O)C(F)(F)C(F)(F)C(F)(F)F.[Eu],9.65%,39.4%,21.2%,39.5%,39.8%,-1.2%
CC1CC(=O)c2cc3oc(=O)n(C)c3cc21 (stereo unspecified),-3.4%,-4.15%,-6.2%,-20.5%,19.2%,-0.45%
COc1ccc(C2C3=CONC3CC3CCCCC32)cc1 (stereo unspecified),4.5%,-34.5%,-0.4%,8.25%,6.25%,6.5%
O=C(O)CC(CC(=O)O)c1ccc2c(c1)OCO2,-32.6%,-20.9%,-3.7%,-1.2%,-35.8%,-13.1%
C/C(=N/O)c1ccc(C(F)(F)F)cc1,-5.25%,-15.6%,-18.8%,-17.9%,-48.5%,-2.15%
COC(=O)N1CCC(Sc2ccccc2)C2(CCSc3ccccc3)CCC=C12 (stereo unspecified),-2.2%,-2.95%,5%,-28.1%,-27.6%,-12.6%
CCNC(=O)C(C(=O)OC)c1ccccc1 (stereo unspecified),3.7%,-1.5%,5.3%,-3.45%,30.8%,1.2%
Nc1nc2c(ncn2-c2cccc(Cl)c2)c(=O)[nH]1,-0.9%,16.5%,7.55%,-7.5%,31.5%,13.8%
COC(=O)/C=C/CCBr,-13%,-22.1%,-17.6%,-39.1%,-5.2%,-11.5%
CC(=O)NC1C(OCc2ccccc2)OC(CO)C(O)C1OCC(=O)N1CCCC1C(=O)NC(CCC(=O)NCCCCCNc1c2ccccc2nc2cccc([N+](=O)[O-])c12)C(N)=O (stereo unspecified),42.9%,57.6%,47.6%,78.2% (active),0.55%,72.5% (active)
CCC(S)(C(N)=O)c1ccccc1 (stereo unspecified),3%,-10.4%,-7.55%,-26.8%,-4.8%,-18.2%
COC1=CC(=O)C(CC=C(C)C)=CC1=O,5.65%,-9.9%,-1.2%,-62.4%,-8.9%,-3.2%

Compound,growth inhibition [1],growth inhibition [2],growth inhibition [3],growth inhibition [4],growth inhibition [5],growth inhibition [6]
CC(C)CSCC1OC(n2cnc3c(N)nccc32)C(O)C1O (stereo unspecified),-6.15%,-13.8%,-7.85%,10%,-12.7%,-20.4%
COc1ccc(C(Cc2ccccc2)Nc2ccccc2)cc1 (stereo unspecified),4.1%,-6.7%,28.6%,-17%,-0.95%,-1.2%
COc1ccc(C(=Nc2ccc(C)cc2)c2ccccc2)cc1,-2.1%,7.2%,-6.05%,-43.6%,-9.1%,-15.6%
CC1(C)OB(O)OC1(C)C,-10.4%,12.7%,-35.2%,14.6%,-0.9%,-9.7%
O=C(O)CCc1c[nH]c2ccccc12,10.2%,1.15%,31.8%,-55.4%,-7.95%,18.5%
CC(C)=C(CO)CCC(C)C,-9.3%,-22.9%,-10.4%,16.9%,6.65%,-0.05%
O=C1N(Cc2ccccc2)CC2CCc3c(ccc4ccccc34)N12 (stereo unspecified),11%,-12.9%,-1.3%,-3.85%,4.85%,4.75%
C=CC(C)(C)[C@@]12CC3C(=O)N[C@@H](Cc4ccccc4)C(=O)N3[C@@H]1N(C(C)=O)c1ccccc12 (stereo partly specified),73.2% (active),12.2%,16.7%,50.5%,45.6%,53.1%
COc1ccc(Cc2ccc3[nH]c(=O)cc(C)c3c2)cc1S(=O)(=O)O,33.8%,-17.6%,-15.5%,41.7%,-17.7%,8.95%
CNC(=O)OCc1nc(SSC(C)(C)C)n(C)c1COC(=O)NC,2.65%,-1.5%,20.3%,1.9%,16.2%,-9.4%
NC(=S)NNC(=O)CCC(=O)Nc1ccccc1Cl,-0.15%,-2.3%,-11.8%,37.2%,-3.95%,6.65%
CCCCCC(CN(C)C)C(=O)CC(SCC)c1ccc(Cl)c(Cl)c1 (stereo unspecified),99.5% (active),99.5% (active),99.5% (active),99.5% (active),99.2% (active),99.3% (active)
O=c1oc2ccc3ccccc3c2cc1-c1c[nH]c2ccccc12,10.7%,10%,15.2%,11.6%,6.05%,7.05%
COC(=O)CCN(CCC(=O)OC)C1CC1,-23.4%,-14.3%,-13.4%,19.6%,3.75%,-20.4%
O=C(O)C12C3CCC(C3)C1(C(=O)O)C1CCC2C1 (stereo unspecified),-13.3%,-13.9%,-14.4%,24.3%,-0.65%,-12.2%
O=C(NNC(=O)C(F)(F)F)C(F)(F)F,0.55%,-3.4%,-5.1%,-10%,-12.8%,-2%
CN(C)CCNC(=O)c1cccc2c(Nc3ccc(S(=O)(=O)N=C(N)N)cc3)c3ccccc3nc12,-24.4%,-0.3%,-37%,8.35%,-34.9%,53.9%
C=CCc1cc(C(C)=O)ccc1O,2.75%,-14.5%,-9.75%,-19.2%,-8.95%,-11.7%
CC1C(=NO)C(C)C(c2ccccc2)N(N=O)C1c1ccccc1 (stereo unspecified),-12.6%,-20.5%,-6.1%,3.25%,0.45%,26.4%
O=C(NC1(C(=O)O)CCCC1)c1ccccc1,-34.5%,-27.2%,-12.7%,-31.7%,-4.35%,0.7%
